Compound activity from PubChem.
Hits are enriched below; roughly 2.1% of the tested compounds scored in any of these assays.
DUSP3 inh: blocks human VHR1 dual specificity phosphatase. P51452. recombinant VHR phosphatase, pNPP absorbance. inhibition, % at 13.3 µM. 0.52% of 290,000 active. AID 1654; in the data active = inhibition above about 50%
PrP 5UTR inh: inhibition of PrP 5' UTR reporter expression. inhibition, % (no concentration beside the values). cell-based PrP 5' UTR mRNA reporter, plate reader. 0.35% of 340,000 active; in the data active = inhibition above about 52%; also: 0 = median of the neutral control wells
MazF activator: increases E. coli MazEF RNase cleavage of RNA; activation, % at 20 µM; FAM/BHQ RNA-DNA oligo cleavage fluorescence, 5 h; 0.32% of 350,000 active; in the data active = activation above about 50%
PrPC TRFRET: inhibitors of human cell surface prion protein PrPC. TR-FRET read-out. inhibition, % at 13.8 µM. 0.43% of 370,000 active; in the data active = inhibition above about 24%; also: 0% = median of the test wells and 100% = reference compound wells
PfHsp40 yeast: restores yeast growth despite PfHsp40 toxicity. S. cerevisiae expressing PfHsp40, growth rescue, ATP luminescence. 0.68% of 340,000 active. AID 504582. growth rescue, % at 12.5 µM; in the data active = growth rescue above about 28%, passing the limit was not always enough;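 also: yeast W303a lacking pdr1 and pdr3 grown in galactose medium; growth measured after three days at 30 °C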
BJeLR lethal: BJeLR cell viability loss; BJeLR (HRASV12) viability, CellTiter-Glo ATP luminescence, 48 h; inhibition, % (test concentration not listed); 0.17% of 300,000 active; in the data active = inhibition above about 50%
PrP UTR cherry: prion 5' UTR mRNA inhibition, cherry-pick retest | inhibition, % at 2.5 µM | 48% of 1,100 active | cell-based prion protein 5' UTR reporter, plate reader | shares compounds with PrP 5UTR inh; in the data active = inhibition above about 54%
PrPC TRFRET cf: cell surface PrPC inhibition, TR-FRET confirmation; inhibition, % at 13.8 µM; shares compounds with PrPC TRFRET; AID 743200; 65% of 1,500 active; cell surface PrPC level; in the data active = inhibition above about 25%
LD9 tox: kills or reduces viability of LD9 cells in PrPc counter-screen; LD9 cells cytotoxicity, luminescence viability; inhibition, % at 13.8 µM; 29% of 1,500 active; shares compounds with PrPC TRFRET; in the data active = inhibition above about 9.5%
The depositor's hits bear a star; · = no result given.

SMILES	DUSP3 inh	PrP 5UTR inh	MazF activator	PrPC TRFRET	PfHsp40 yeast	BJeLR lethal	PrPC TRFRET cf	LD9 tox	others
COc1ccc(CC(=O)Nc2ccc(N3CCN(c4ccc(OC)cc4)CC3)c(C#N)c2)cc1	-3.9	-0.3	2.6	24.9*	0.0	-1.8	40.3*	12.8*
c1ccc(CCNc2ccnc3cc4ccccc4cc23)cc1	24.9	-39.4	-10.6	80.4*	188.9*	22.0	23.3	80.2*
CC(C)(C)OC(=O)C[C@H]1C/C=C\C[C@@H](CC(=O)N[C@@H](CO)Cc2ccccc2)C(=O)NCCOC1=O	·	-9.8	-3.4	-3.1	0.3	·	·	·
COc1cccc(NC(=O)C2(C)CCCN2C(=O)C(C)C)c1 (configuration not stated)	·	·	·	2.5	·	·	·	·
COC(=O)CSc1ccnc2cc(Cl)ccc12	-0.1	-11.2	6.1	68.1*	0.2	12.5	91.9*	-6.0
CCN1/C(=C/c2ccc3cc(C)cc(C)c3[n+]2CC)Sc2cc(C)ccc21	23.4	1.1	30.2	-6.0	-6.2	·	·	·
C=CCNc1nc(Cl)ncc1F	17.0	-29.1	0.0	-6.0	-1.5	14.2	·	·
Cc1coc2c(C)c3oc(=O)c(CCC(=O)N[C@@H](C)C(=O)N[C@@H](Cc4ccccc4)C(=O)O)c(C)c3cc12	12.5	-20.1	-3.4	5.1	-0.3	3.3	·	·
CCOc1ccc(Cl)cc1-c1cc(C(=O)Nc2ccc(C(C)C)cc2)[nH]n1	·	·	·	-1.0	·	·	·	·
NC(=O)C1CC(=O)N(c2ccc(OCc3ccc(F)cc3)cc2)C1 (configuration not stated)	4.4	-22.8	4.7	6.3	-1.3	15.7	·	·
CCCCOc1ccc(Br)cc1CSC(=N)N	-12.9	-16.5	5.8	24.7*	1.1	7.7	4.3	20.9*
COc1ccc(N2CC(C(=O)OCC(=O)Nc3cccc(C)c3)CC2=O)cc1 (configuration not stated)	-28.8	-21.1	-35.3	-4.0	-0.8	-0.7	·	·
NCCCNc1nc(N)c([N+](=O)[O-])c(NC2CCCCC2)n1	20.1	-64.1	5.3	66.4*	3.7	5.4	78.8*	24.7*
CCC(=O)N1CCN(c2ccc(NC(=O)c3ccc([N+](=O)[O-])o3)cc2Cl)CC1	30.9	-65.0	6.0	38.5*	9.0	10.9	21.2	96.7*
CC1=C(SCc2ccccc2)C(=O)c2ccccc2C1=O	·	-34.2	-0.6	-9.1	-0.3	·	·	·
O=C1NC2C(O)C(O)C(O)C(O)C2c2cc3c(c(O)c21)OCO3 (configuration not stated)	·	61.0*	-3.4	90.0*	0.1	·	99.8*	32.0*	PrP UTR cherry=82.7*
NC1=C(Cl)C(=O)c2ccc(S(N)(=O)=O)cc2C1=O	·	95.5*	4.3	33.9*	-1.2	·	43.7*	98.4*	PrP UTR cherry=96.4*
COc1cccc(NC2c3ccccc3C(=O)N2Cc2ccccc2Cl)c1 (configuration not stated)	6.2	-5.2	-7.7	29.4*	-0.5	3.5	6.7	-4.4
CC(=O)O[C@H]1C(=O)[C@@]2(C)[C@H]([C@H](OC(=O)c3ccccc3)[C@]3(O)C[C@H](OC(=O)[C@H](O)[C@@H](NC(=O)c4ccccc4)c4ccccc4)C(C)=C1C3(C)C)[C@]1(OC(C)=O)CO[C@@H]1C[C@@H]2O	·	55.0*	7.2	34.9*	-0.9	·	24.1	2.9	PrP UTR cherry=88.5*
Fc1cccc(CNC2CCC23CCC(c2ccccc2)CC3)c1 (configuration not stated)	·	·	·	7.7	·	·	·	·
O=c1c2ccccc2nc2n1C(CSCc1ccc(Cl)cc1)CS2 (configuration not stated)	16.8	-11.9	5.4	25.6*	-0.6	4.1	17.9	14.0*
CC(=O)O[C@H]1C(=O)[C@@]2(C)[C@H]([C@H](OC(=O)c3ccccc3)[C@]3(O)C[C@H](OC(=O)[C@H](O)C(NC(=O)c4ccccc4)c4ccccc4)C(C)=C1C3(C)C)[C@]1(OC(C)=O)CO[C@@H]1C[C@@H]2O (some centres not stated)	-28.2	70.0*	11.1	31.2*	0.4	39.5	27.4*	7.8	PrP UTR cherry=88.5*
O=C(CCS(=O)(=O)c1ccc(Cl)cc1)Nc1nnc(-c2ccco2)o1	·	5.4	5.7	-3.7	-0.2	3.0	·	·
O=C1CCC[C@H]2C[C@H](NCc3ccc(F)cc3F)CC[C@]23CCCN13	·	·	·	-3.7	·	·	·	·
COCCN(C(=O)c1cccc(N2C(=O)CCC2=O)c1)c1nc(-c2ccc([N+](=O)[O-])cc2)cs1	·	-16.3	-9.9	-7.8	1.8	-1.7	·	·
SMILES	DUSP3 inh	PrP 5UTR inh	MazF activator	PrPC TRFRET	PfHsp40 yeast	BJeLR lethal	PrPC TRFRET cf	LD9 tox	others
Cc1ccccc1NC(=O)COC(=O)c1ccc2c(c1)OCCO2	·	-33.4	6.0	0.9	-1.6	·	·	·
O=C(Nc1cc(S(=O)(=O)N2CCOCC2)ccc1N1CCCC1)c1cc2c(s1)CCCC2	·	·	·	52.1*	·	·	74.7*	-5.1
O=[N+]([O-])c1ccc(NCCCN2CCC(C(O)(c3ccccc3)c3ccccc3)CC2)cc1	·	·	·	-19.3	·	·	·	·
COC(=O)CCCC1=CC2=CC(=O)C(C)(OC(=O)c3ccc(Cl)nc3)C(=O)C2=CO1 (configuration not stated)	·	·	·	·	·	1.5	·	·
COc1cc(/C=N/NC(=O)/C(=C/c2ccccc2)CCO)ccc1O	29.8	-9.6	-7.0	-1.2	1.4	-2.9	·	·
Cc1cccnc1C(NC(=O)C1CCN(CCCOc2ccccc2)CC1)c1ccc(F)cc1 (configuration not stated)	·	·	·	-1.2	·	·	·	·
COc1ccc(-n2nnnc2C(c2ccccc2OC(F)(F)F)N2CCN(C/C=C/c3ccccc3)CC2)cc1 (configuration not stated)	·	·	·	-3.5	·	·	·	·
O=C1NC(=O)N(Cc2cccs2)C(=O)/C1=C/c1ccc(N2CCOCC2)cc1	8.5	-12.9	-21.8	-5.8	-0.9	-1.6	·	·
Cc1cc(NC(=O)CSc2nc(C(C)C)nc3ccccc23)no1	-3.7	-19.1	3.0	117.9*	1.2	-3.9	123.8*	-13.6
CC/C=C/CC(=O)N[C@@H](c1ccccc1)[C@@H](O)C(=O)O[C@H]1C[C@@]2(O)[C@@H](OC(=O)c3ccccc3)C3[C@](C)(C(=O)[C@H](OC(C)=O)C(=C1C)C2(C)C)[C@@H](O)C[C@H]1OC[C@@]31OC(C)=O (some centres not stated)	20.6	59.2*	14.0	25.7*	-0.2	29.9	23.2	-2.0	PrP UTR cherry=85.0*
CC(=O)c1c(C)[nH]c(C(=O)CSc2nnc(N)s2)c1C	4.7	55.0*	-6.2	29.6*	0.7	-3.6	29.6*	-1.7	PrP UTR cherry=1.1
O=C1C(=O)c2cccnc2-c2ncccc21	·	·	·	30.8*	·	·	61.9*	98.7*
